In the library only some 2.8% were active in any assay of this set; here they are far more common.
MsrA inh: bovine MsrA enzyme inhibitors, primary screen, biochemical, absorbance, HTS; Methionine sulfoxide reductase A (Bos taurus); purified bovine MsrA, absorbance read-out; inhibition, % at 15.5 µM; 360,000 tested, 0.75% active; AID 651718, 2012; in the data active means inhibition above about 4.5%
proKLK7 act: proKLK7 zymogen activators, primary screen, biochemical, fluorescence intensity; Kallikrein-7 (Homo sapiens), P49862; purified proKLK7, EDANS-DABCYL substrate fluorescence; 100% is mature enzyme control, 0% vehicle; activation, % at 7 µM; 370,000 tested, 0.9% active;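 active means activation above the mean of all tested compounds plus 3 SD, computed per campaign excluding outliers beyond control limits, cut at about 13% in these data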
Target sequence (P49862 whole entry, looked up): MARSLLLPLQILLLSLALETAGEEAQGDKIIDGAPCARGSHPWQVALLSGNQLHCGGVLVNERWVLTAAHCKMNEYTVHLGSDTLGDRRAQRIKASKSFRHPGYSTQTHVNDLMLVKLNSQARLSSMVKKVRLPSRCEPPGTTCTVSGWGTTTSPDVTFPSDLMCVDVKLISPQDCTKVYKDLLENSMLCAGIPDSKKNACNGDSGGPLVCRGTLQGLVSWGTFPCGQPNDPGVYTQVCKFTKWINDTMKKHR
SMARCA2 act: SMARCA2 (BRM) function activators, primary screen, cell-based, luminescence, high throughput; MG213 cells, MMTV-luciferase reporter, dexamethasone, overnight; AID 652017, 2013; activation, % at 9.1 µM; 370,000 tested, 1% active; in the data active means activation above about 7.8%
MsrA act: bovine MsrA enzyme activators, primary screen, biochemical, absorbance, HTS | AID 602163, 2012 | activation, % at 10.6 µM | 360,000 tested, 0.3% active | purified bovine MsrA, absorbance read-out; in the data active means activation above about 7.5%
SMARCA2 conf: SMARCA2 (BRM) function activators, confirmation, cell-based, luminescence, triplicate; shares compounds with SMARCA2 act; MG213 cells, MMTV-luciferase with dexamethasone, overnight; MG213 cells expressing E1A, Rb sequestered; DMSO wells 0%, reference activator 100%; activation, % at 9.1 µM; 3,500 tested, 30% active;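 active means activation above its plate's cutoff, the mean activation of tested wells plus 3 SD, cut at about 7.9% in these data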
GAL4-VP16 Luc: GAL4-VP16 luciferase reporter activation, counter-screen for SMARCA2 (BRM) activator project, cell-based, pG5luc, luminescence, high throughput | shares compounds with SMARCA2 act | HEK293 GAL4-VP16 pG5luc reporter; scaled: DMSO wells 0%, SAHA wells 100% | activation, % at 9.1 µM | 3,500 tested, 41% active;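 active means activation above the solvent-only control well mean plus 3 SD, averaged across control plates, cut at about 5.2% in these data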
Numbers stand for hits; – = inactive; · = no result shown.

SMILES	MsrA inh	proKLK7 act	SMARCA2 act	MsrA act	SMARCA2 conf	GAL4-VP16 Luc
CC(N)c1csc(Nc2ccc(C(=O)NCCO)cc2)n1 (stereo not given)	–	–	–	–	·	·
Cn1nnc(-c2ccc(OCc3ccccc3F)cc2)n1	–	–	11	–	–	13
N#CC(c1cccc([N+](=O)[O-])c1)C(CC(=O)c1ccccc1)c1ccccc1 (stereo not given)	–	–	–	–	·	·
CN(C)Cc1ccccc1CNC(=O)c1ccc(Cl)c(S(=O)(=O)NC2CC2)c1	–	–	–	–	·	·
COc1cc(C(=O)N/N=C/c2sc(=O)n(-c3ccccc3)c2Cl)cc(OC)c1OC	–	–	–	–	·	·
Cc1cc(C)cc(Oc2coc3cc(OC(=O)c4cccnc4)ccc3c2=O)c1	–	–	–	–	·	·
Clc1ccccc1CSc1cnnc2ccccc12	–	–	9.0	–	–	–
Cc1ccc(/C=C2/CNC/C(=C/c3ccc(C)cc3)C2=O)cc1	–	–	15	–	–	–
CN(C)Cc1ccc(CNC(=O)c2ccc(Cl)c(S(=O)(=O)NC3CC3)c2)cc1	–	–	9.0	–	–	–
CCC(C(=O)NC(C)(C)C)n1c(C(c2ccccc2)c2ccccc2)nc2ccccc21 (stereo not given)	–	–	–	·	·	·
CS(=O)(=O)c1ccc(C(=O)OCC(=O)N2CCOCC2)cc1[N+](=O)[O-]	–	–	8.2	–	18	–
COc1ccccc1NC(=O)Nc1ccc(N2CCOCC2)cc1	–	–	8.8	–	8.1	5.6
CN(C)CCN(C(=O)c1ccc2ccccc2c1)c1nc2cc3c(cc2s1)OCO3	–	–	11	–	–	–
O=c1[nH]cnc2cc(-c3ccccc3)sc12	–	–	–	–	·	·
O=C(CNC(=O)c1cccs1)c1ccc(Cl)cc1	–	–	8.8	–	10	12
COC(=O)CCC(=O)N1CCC(Oc2cccc(C(=O)NCc3ccccn3)c2)CC1	–	–	8.3	–	–	–
Cc1ccccc1-c1nc(NC(C)C)nc2ccsc12	–	–	–	–	·	·
CCCCC(=O)N/N=C/c1sccc1C	–	–	–	–	·	·
Cc1cccc(NC(=O)c2ccc([N+](=O)[O-])o2)n1	–	–	11	–	15	–
COc1ccc(OC)c(/C=C2\SC(N3CCCCC3)=NC2=O)c1	–	–	8.0	–	–	–
COc1ccc(NC(=S)NC(=O)c2ccc3c(c2)OCCO3)cc1	–	–	11	–	–	11
COCCOC(=O)N1CCCCC1c1cc(C(=O)NCc2ccc(Cl)c(Cl)c2)no1 (stereo not given)	–	–	–	–	·	·
Cc1ccc(/C=N/NC(=O)c2ccco2)cc1	–	–	8.8	–	–	11
Cc1ccc(C(=O)Nc2nnc(SCC(=O)N3CCCc4ccccc43)s2)cc1	–	–	9.3	–	–	8.4
Cc1ccccc1NC(=O)COC(=O)c1ccc(S(C)(=O)=O)c([N+](=O)[O-])c1	–	–	16	–	–	–
SMILES	MsrA inh	proKLK7 act	SMARCA2 act	MsrA act	SMARCA2 conf	GAL4-VP16 Luc
O=C(Nc1cccc(F)c1)c1ccc(-n2cncn2)c2ccoc12	–	–	12	–	8.2	8.7
O=C(CSC1=Nc2ccccc2C2=NC(Cc3c[nH]c4ccccc34)C(=O)N12)NC1CCCCC1 (stereo not given)	–	–	8.6	–	–	–
N#Cc1c(C(F)(F)F)cc(-c2ccccc2Cl)[nH]c1=O	–	–	–	–	·	·
CN(C)c1ccc(NC(=O)Nc2cccc(Cl)c2)cc1	–	–	9.7	–	–	15
N/C(=N\OC(=O)c1ccco1)c1ccccn1	–	–	12	–	7.9	9.2
C[C@@H]1CN([C@H](C)CO)C(=O)CCCn2cc(nn2)CO[C@H]1CN(C)C(=O)c1ccncc1	–	–	–	–	·	·
COc1ccccc1NS(=O)(=O)c1cc(NC(=O)c2ccc(NC(C)=O)cc2)ccc1N1CCOCC1	–	–	18	–	16	–
Cc1ccccc1NC(=O)c1sc2nc(N3CCOCC3)c3c(c2c1N)CCCC3	–	–	–	–	·	·
CCNC(=S)NNC(=O)c1ccccc1Cl	–	–	8.2	–	–	–
COc1cccc(CNC(=O)CCCN2C(=O)COc3ccc(C)cc32)c1OC	·	–	–	·	·	·
O=C(Nc1ccc2nc(-c3cccs3)[nH]c2c1)c1cccs1	–	–	–	–	·	·
Cc1noc(C)c1C(=O)NCCc1ccccc1	–	–	9.7	–	–	–
COc1cc2c(cc1NC(=O)CSc1nnc(-c3cccc(Cl)c3)n1Cc1ccco1)oc1ccccc12	·	–	–	·	·	·
CCN(CC)C(=O)C1=C(C)N(Cc2ccc(F)cc2)C(=O)C(CC(=O)NCc2ccco2)C1 (stereo not given)	–	–	8.4	–	–	–
COc1cccc(/C=C2/SC(=O)N(C)C2=O)c1OCc1ccc(C(=O)O)cc1	–	–	–	–	·	·
Cc1cc(=O)[nH]c(N/N=C/c2ccc(F)cc2)n1	–	–	–	–	·	·
NC(=Nc1ccccc1)NC(=O)c1nc(Cl)c(N)nc1N	–	–	9.2	–	27	11
Cc1cc(C)nc(Nc2nc(=O)c3ccccc3s2)n1	–	–	8.8	–	–	14
C=COC(=O)c1sc2nc(C)cc(C)c2c1N	–	–	9.3	–	11	–
O=C(Nc1ccc(N2CCOCC2)cc1)c1ccc([N+](=O)[O-])o1	–	–	15	–	18	7.3
O=C(CCCN1C(=O)S/C(=C\C=C\c2ccccc2)C1=O)Nc1ccc(C(=O)O)cc1	–	–	8.5	–	–	–
O=S(=O)([N-]c1nc2ccccc2nc1-n1cc[n+](Cc2ccccc2)c1)c1ccc(Br)cc1	–	–	11	–	–	–
COc1ccc(S(=O)(=O)N2CCOCC2)cc1NC(=O)CCCSc1ccccc1	–	–	9.3	–	–	–
O=C(NN1C(=O)/C(=C\c2ccc(O)c([N+](=O)[O-])c2)SC1=S)c1ccccc1Cl	–	–	–	–	·	·
O=c1c2ccccc2oc2c1oc1ccccc12	–	–	14	–	–	9.0
SMILES	MsrA inh	proKLK7 act	SMARCA2 act	MsrA act	SMARCA2 conf	GAL4-VP16 Luc
O=C(Nc1nc2ncccn2c1-c1ccc(C(F)(F)F)cc1)C1CC1	·	–	–	·	·	·
CC(C(=O)Nc1ccccc1Br)c1ccc([N+](=O)[O-])cc1 (stereo not given)	–	–	–	–	·	·
CCNC(=O)C1CCCN(Cc2cc(-c3ccccc3)on2)CC1 (stereo not given)	–	–	–	–	·	·
Cc1ccnc(NC(=O)Cc2ccc(-c3ccccc3)cc2)c1	–	–	42	–	37	9.1
CC(C)OC(=O)c1ccc(N2C(=O)C3CC=CCC3C2=O)cc1 (stereo not given)	–	–	8.8	–	–	–
Cc1ccccc1NC(=O)c1ccc([N+](=O)[O-])o1	–	–	11	–	11	–
O=C(Nc1ccc(C(=O)O)cc1)/C(=C\c1ccc(F)cc1)NC(=O)c1ccco1	–	–	–	–	·	·
